697 NFkB inh – inhibitors of PMA/ionomycin-induced NF-kB reporter, 697 cells, primary screen, B-cell NF-kB inhibitor project, cell-based, luminescence, uHTS | 697 B-cell NF-kB luciferase reporter, 16 h | inhibition, % at 4 µM | 330,000 tested, 0.33% active | AID 435022, 2010; in the data active = inhibition above about 35%
Jurkat NFkB inh – inhibitors of induced NF-kB luciferase reporter, primary screen, TCR NF-kB activation inhibitor project, cell-based, luminescence, uHTS; Jurkat, PMA/ionomycin-induced NF-kB luciferase reporter; inhibition, % at 4 µM; 330,000 tested, 0.53% active; in the data active = inhibition above about 50%
Beta apoptosis – inhibitors of cytokine-induced beta cell apoptosis, primary screen, luminescence; INS-1E cytokine-induced death, ATP luminescence, 48 h; percent of positive-control rescue, neutral wells zero; protection from apoptosis, % (no concentration beside the values); 300,000 tested, 0.8% active; AID 435005, 2010;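 active = Every replicate reaches about 75%, or at least half do and their mean reaches it too, limit read from the data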;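 note: higher means more ATP so stronger rescue from cytokine killing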
Gli-Sufu antag – Gli-Sufu pathway antagonists, primary screen, luciferase luminescence, Sufu-KO-LIGHT cells, uHTS; inhibition, % at 5 µM; 340,000 tested, 0.74% active; Sufu-KO-LIGHT fibroblasts, Gli luciferase reporter luminescence;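 active = inhibition above about 55%, limit read from the data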
697 NFkB conf – PMA/ionomycin-induced NF-kB reporter inhibitors, 697 retest, confirmation, B-cell NF-kB inhibitor project, cell-based, luminescence, single concentration; shares compounds with 697 NFkB inh; 697 B-cell NF-kB luciferase, 16 h; inhibition, % at 4 µM; 2,000 tested, 35% active; AID 449746, 2010; in the data active = inhibition mostly above about 28%, no sharp cut-off; inactive = mostly below about 22%
A number is an active result; . = inactive; / = no result given. An excerpt weighted towards active compounds, which were near 1.8% of everything screened.

SMILES	697 NFkB inh	Jurkat NFkB inh	Beta apoptosis	Gli-Sufu antag	697 NFkB conf
O=C(NCCNS(=O)(=O)c1cccc(C(F)(F)F)c1)c1cc(OCC(F)(F)F)ccc1OCC(F)(F)F	.	.	.	.	/
Cc1ccc(-c2nnc(N3CCC(C)CC3)c3ccccc23)cc1	.	.	.	.	/
O=C(CN1C(=O)c2ccccc2S1(=O)=O)c1ccc(Cl)cc1Cl	73.6	.	.	89.8	73.9
Cc1cc(C)nc(NC2=NCC(=O)N2c2ccc(F)c(Cl)c2)n1	39.8	.	.	.	.
N=c1c2c(n(Cc3ccccc3)c3c1CCC3)CCC2	.	.	.	.	/
Cn1c(C(O)c2ccccc2)nc(Cl)c1Cl (stereo not drawn)	.	.	.	.	/
Cc1ccc(-c2csc3ncnc(N4CCN(Cc5ccccc5)CC4)c23)cc1	.	.	.	.	/
CCc1ccc(/C=C2\SC(=S)N(CCCC(=O)Nc3ccc(C(=O)O)cc3)C2=O)cc1	73	.	.	.	84
CCn1cc(C(=O)O)c(=O)c2cnc(N3CCN(C(=S)NC(=O)c4ccc(Cl)cc4)CC3)nc21	38	.	.	.	.
COC(=O)c1sc(NC(=O)CSc2nnnn2C)nc1C	.	.	.	.	/
CC(C)COc1cccc(-c2cc(C(=O)N/N=C/c3ccncc3)c3ccccc3n2)c1	.	.	.	.	.
COc1cccc(-c2nc(-c3ccccc3)no2)c1	.	.	.	.	.
Cc1ccc2nc(COC(=O)c3cnccn3)cc(=O)n2c1	.	.	.	.	/
O=Cc1cc2ccccc2nc1SCc1ccc(Cl)cc1	.	.	.	.	/
Cc1cc(C)nc(Sc2ccc([N+](=O)[O-])cc2[N+](=O)[O-])n1	41	.	.	.	29
NC(=O)c1c(NC(NC(=O)c2ccco2)(C(F)(F)F)C(F)(F)F)sc2c1CCCC2	39	.	.	.	.
CCCCC(=O)OCC(=O)C1(O)Cc2c(O)c3c(c(O)c2C(OC2CC(NC(=O)C(F)(F)F)C(O)C(C)O2)C1)C(=O)c1c(OC)cccc1C3=O (stereo not drawn)	/	/	/	.	/
CCOC(=O)C(=NC(C)C)NNc1cc(Cl)ccc1Cl	.	.	.	.	/
COc1cc(/C=C/c2ccc3cccc(O)c3n2)cc(Cl)c1OC	.	.	.	.	.
O=C(NNC(=O)c1ccccc1O)c1ccc(Cl)c(S(=O)(=O)N2CCc3ccccc32)c1	85	.	83	63	97
O=C(Nc1nc2ccccc2s1)c1ccc(OCC2CCCO2)cc1 (stereo not drawn)	.	.	.	/	.
COC(=O)c1c(-c2ccc(C)cc2)csc1NC(=O)Cc1ccc(OC)c(OC)c1	/	/	/	.	/
CCOC(=O)NN=C1CCC(c2ccccc2)CC1 (stereo not drawn)	.	.	.	.	/
CCOc1ccc(CCN2C(=O)C(=O)N([C@H](CCCN(C)Cc3ccccc3)CNCc3ccccc3)C[C@@H]2C(C)C)cc1	.	.	/	/	/
O=C(O)c1ccc(N/N=C/c2cccc(C(F)(F)F)c2)cc1	.	.	.	.	.
SMILES	697 NFkB inh	Jurkat NFkB inh	Beta apoptosis	Gli-Sufu antag	697 NFkB conf
CCCCn1c2c(c(=N)c3ccccc31)CCC2	44.3	.	.	.	46.4
O=C(N/N=C/C(Br)=C/c1ccccc1)c1ccncc1	.	.	/	.	/
COc1ccccc1N(Cc1ccccc1)S(=O)(=O)c1cccc(C(=O)Nc2cc(C)ccn2)c1	.	.	.	.	.
Cc1ccc(NC(=O)Nc2cnccn2)c(C)c1	.	.	.	.	/
CN(CC1CCCO1)S(=O)(=O)c1ccc(C(=O)Nc2nc3cc4c(cc3s2)OCO4)cc1 (stereo not drawn)	62	.	.	.	65
Cc1cc(C)cc(Nc2ccc([N+](=O)[O-])nc2[N+](=O)[O-])c1	.	.	.	.	/
Cc1ccc(Cc2cnc(NC(=O)c3ccco3)s2)cc1	.	.	.	.	/
CCN(CC)CCN1C(=O)/C(=C\c2ccc(Cl)c([N+](=O)[O-])c2)SC1=Nc1ccc(OC)cc1	.	.	.	.	/
Cc1ccc(C(=O)Nc2cccc(C(=O)NCc3ccccc3)c2)o1	36.0	.	.	.	.
CCc1sc(C(=O)NNC(=O)c2cncc(Br)c2)cc1C	.	.	.	.	/
COc1cc(OC)c2c(-c3cccc(-c4ccc(N(C)C)cc4)c3)cc(=O)oc2c1	.	/	/	.	.
COc1ccc(C(=O)Nc2ccc(OCC(F)(F)C(F)F)c(C(F)(F)F)c2)cc1OC	.	.	.	.	/
COc1ccc(/C=C\C(=O)O[C@@H]2C(O)C(O[C@@H]3OC(C)[C@H](O[C@@H]4OCC(O[C@H]5O[C@H](CO)[C@@H](O)C(O)C5O)C(O)C4O)C(O)C3O)[C@H](OC(=O)[C@]34CCC(C)(C)C[C@@H]3C3=CCC5[C@@]6(C)CC(O)C(O[C@@H]7OC(CO)C(O)[C@H](O)[C@H]7O)[C@@](C)(C(=O)O)C6CC[C@@]5(C)[C@]3(CO)CC4)O[C@H]2C)cc1 (stereo partly drawn)	49	.	.	.	44
CCCOC1CCCN(C(=O)CCCn2nnnc2CN2CCOCC2)C1 (stereo not drawn)	.	.	.	.	/
CCOc1ccc(-c2nnc(-c3cccs3)o2)cc1	.	.	/	.	.
COc1ccc(-c2nn(-c3ccccc3)cc2/C=C(\C#N)C(N)=O)cc1[N+](=O)[O-]	37.8	.	.	.	.
O=C(c1ccoc1)N1CCC2(CC1)Oc1ccc(F)cc1C(=O)C21CC(c2ccc(Cl)cc2)=NO1 (stereo not drawn)	36	.	.	.	.
CCOC(=O)N1CCC(NC(=O)CSCc2nc(-c3ccc(OCC)cc3)oc2C)CC1	.	.	.	.	/
CC(=O)c1cc(F)ccc1OCC(=O)N1CCN(c2ccc(F)cc2)CC1	36.1	.	.	.	.
COc1ccc(-c2noc(-c3ccc(Cl)cc3)n2)cc1	.	.	.	.	/
S=c1nccc(-c2ccc3c(c2)CCO3)[nH]1	.	.	.	.	/
COc1ccccc1CNC(=O)C1CCN(Cc2nc(-c3cccc(Cl)c3)oc2C)CC1	.	.	.	.	/
O=C(Nc1ccc(Cl)cc1Cl)Nn1cnnc1	.	.	.	.	/
N#Cc1ccsc1NC(=O)CCc1ccccc1	.	.	.	.	/
O=S(=O)(c1ccc(F)cc1)c1nc(-c2ccco2)oc1Nc1ccc(F)cc1	.	.	.	.	/
O=c1cc(N2CCN(c3cccc(Cl)c3)CC2)[nH]c(=O)n1C1CCCCC1	43	.	89	.	.
CCOc1ccc(-c2cc(CCCC(=O)NCc3ccc(C)cc3)no2)cc1	48	.	.	.	37
Cc1c(/C=N/NC(=O)c2cccnc2)c2ccccc2n1Cc1ccccc1	.	.	.	.	/

From PubChem BioAssay
